# Compound activity deposited in PubChem BioAssay by National Center for Advancing Translational Sciences (NCATS).
# Compounds with a hit are over-represented: about 4.2% of the library has one in this group of screens.
# VDR inhibitor – Inhibitors of the vitamin D receptor (VDR): qHTS | 0.93% of 400,000 active | VDR-SRC2-3 peptide fluorescence polarization, 2 h | Potency, µM, for inactives: max response, negative = inhibition, most hits filed as inhibitors | Vitamin D3 receptor (Homo sapiens), P11473
#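 Compounds are added to VDR with labelled SRC2-3 coactivator peptide and held 2 h at room temperature. Inhibition of the VDR–peptide interaction is then read as a change in fluorescence polarization.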
# ALOX12 inh – Primary qHTS assay for inhibitors of human arachidonate 12S-lipoxygenase (ALOX12): Round 2; purified 12hLO, xylenol orange hydroperoxide absorbance; Polyunsaturated fatty acid lipoxygenase ALOX12 (Homo sapiens), P18054; Potency, µM (doses to about 108 µM), without a hit: at the top dose activity change, negative = inhibition, usual class: inhibitors; 1.1% of 580,000 active; AID 1671190, 2021
#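 Purified human 12hLO at 150 nM in 25 mM Hepes, 0.01% Triton X-100, pH 7.0, preincubated 15 min at room temperature with compound. Reaction started with 40 uM arachidonic acid, 30 min at room temperature. Hydroperoxide measured by Fe-xylenol orange, 573/405 nm absorbance ratio.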
# Sfp PPTase inh – qHTS Assay for Inhibitors of Bacillus subtilis Sfp phosphopantetheinyl transferase (PPTase). Potency, µM, for the others: largest response in the series, negative = inhibition, most hits filed as inhibitors. 3.5% of 310,000 active. Biochemical Sfp PPTase activity, qHTS. 4'-phosphopantetheinyl transferase ffp (Bacillus subtilis), Q9F4F7. AID 1490, 2009;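 further: the enzyme is Sfp with the accession as filed and its product quenches rhodamine fluorescence; 0% = enzyme reaction without inhibitor and -100% = no enzyme wells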
#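 After 15 min at room temperature with compound, 15 nM Sfp received 5 uM rhodamine-CoA plus 12.5 uM BHQ-2-ybbR (50 mM Hepes pH 7.6, 10 mM MgCl2). Rate came from the fluorescence difference over 30 min, ex 525/em 598 nm.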
# PLK1 PBD block – qHTS for Inhibitors of PLK1-PDB (polo-like kinase 1 - polo-box domain): Primary Screen. Serine/threonine-protein kinase PLK1 (Homo sapiens), P53350. 2.8% of 360,000 active. AID 720504, 2013. Plk1 PBD binding of FITC phosphopeptide, fluorescence polarization. Potency, µM, for the others: max response, negative = inhibition, actives largely listed as inhibitors; further: series mostly up to about 57 µM; nearly all actives have a fitted effect of over 65% in size
# Target sequence (P53350 whole entry, looked up, the tested form may be a part): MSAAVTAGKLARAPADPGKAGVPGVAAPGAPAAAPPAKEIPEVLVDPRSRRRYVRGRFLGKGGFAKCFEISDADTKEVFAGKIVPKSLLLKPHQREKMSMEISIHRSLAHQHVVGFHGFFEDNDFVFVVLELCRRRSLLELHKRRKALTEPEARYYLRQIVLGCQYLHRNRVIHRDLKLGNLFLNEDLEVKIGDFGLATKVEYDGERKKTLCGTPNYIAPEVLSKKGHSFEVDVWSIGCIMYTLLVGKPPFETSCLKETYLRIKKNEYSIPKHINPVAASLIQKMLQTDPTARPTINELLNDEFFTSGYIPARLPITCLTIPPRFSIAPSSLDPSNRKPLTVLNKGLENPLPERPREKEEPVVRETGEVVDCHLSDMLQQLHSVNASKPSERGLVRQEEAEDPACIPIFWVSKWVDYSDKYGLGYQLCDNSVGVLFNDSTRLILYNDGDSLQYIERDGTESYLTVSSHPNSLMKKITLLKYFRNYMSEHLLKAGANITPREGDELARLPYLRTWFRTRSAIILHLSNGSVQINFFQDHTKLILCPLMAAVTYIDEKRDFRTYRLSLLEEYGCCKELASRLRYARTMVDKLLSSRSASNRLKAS
# TbPYK confirm – qHTS of Trypanosoma Brucei Inhibitors: Confirmatory Assay for Cherry-picked Compounds | shares compounds with PLK1 PBD block | recombinant TbPYK, Kinase-Glo ATP luminescence | Potency, µM (doses to about 76.9 µM), inactives show at the highest dose activity change, negative = inhibition, most hits filed as inhibitors | 67% of 890 active | AID 720569, 2013; further: nearly all actives have a fitted effect of over 70% in size
# TbPYK orthogonal – qHTS of Trypanosoma Brucei Inhibitors: Orthogonal Assay for Cherry-picked Compounds; Potency, µM (doses to about 76.9 µM), for the others: at the highest dose activity change, negative = inhibition, usual class: inhibitors; shares compounds with PLK1 PBD block; recombinant TbPYK, ADP-Glo luminescence, 60 min; AID 720584, 2013; 62% of 890 active; further: nearly all actives have a fitted effect of over 75% in size
# The depositor's hits bear a star; ? = inconclusive; . = not tested or not shown; [ ] = dose if it differs, or a comment. The call rests on the fitted dose curve; in most records, active means well fitted curve in the direction sought with a large enough effect; inconclusive means small, poorly fitted or top-dose-only effect, or another doubt; inactive means no such curve, though single readings can be large; an effect the other way counts as inactive or inconclusive. Unless noted, on the % scale 0 is the no-effect control and ±100 the full control effect; potency means the concentration at half of the fitted maximal effect.
SMILES,VDR inhibitor,ALOX12 inh,Sfp PPTase inh,PLK1 PBD block,TbPYK confirm,TbPYK orthogonal
CNC(=O)c1cccc(NC(=O)c2nc(C(O)c3ccccc3F)oc2C)c1 (stereo not given),.,45.0%[176 µM],.,.,.,.
CC(C)c1ccc(-n2cccc2/C=C2/C(=N)N3C=CSC3=NC2=O)cc1,-12.6%,-15.3%,-12.8%,7.9%,.,.
O=C(NCc1ccccc1)c1ccc2nc(-c3ccco3)c(-c3ccco3)nc2c1,39.8µM*,?,7.08µM*,7.52µM*,17.8µM*,17.8µM*
Cc1ccc(-n2c(SCC(=O)Nc3ccc4c(c3)OCO4)nnc2-c2cccs2)cc1,-7.9%,?,-10.3%,-4.9%,1.78µM*,4.47µM*
Cc1onc(-c2ccccc2Cl)c1C(=O)N1CCCc2ccccc21,-12.0%,4.3%,13.8%,-6.3%,7.94µM*,8.91µM*
Cc1sc2ccccc2[n+]1CC(=O)O,22.4µM*,-7.9%,2µM*,?,3.55µM*,12.6µM*
CCOc1ccc(S(=O)(=O)N(C(=O)c2ccco2)c2cc3sc(=O)oc3c3ccccc23)cc1,31.6µM*,31.6µM*,5.62µM*,?,?,?
COc1ccc(-c2nc(CS(=O)(=O)CC(=O)Nc3cccc(C(C)=O)c3)c(C)o2)cc1,2.4%,10.8%,-0.2%,-14.7%,.,.
CSc1ncccc1C(=O)N(C)CC(=O)Nc1ccc(Cl)cc1,-18.9%,-28.4%,0.9%,-2.2%,.,.
NCCC(=O)Nc1cccc2ccccc12,.,-2.5%,.,.,.,.
CC(=O)c1cccc(-c2ccnc3c2CC(C(=O)NCc2ccncc2)O3)c1 (stereo not given),.,-7.1%,.,-12.8%,.,.
CC(=O)Nc1ccc(NC(=O)c2csc(NC3CCCC3)n2)cc1,.,-37.8%,.,.,.,.
O=C(Nc1ccccc1)c1nnsc1S(=O)c1ccc(Cl)cc1 (stereo not given),?,14.1µM*,7.94µM*,0.474µM*,15.8µM*,14.1µM*
COC(=O)c1ccc2nc(-c3ccco3)c(Cc3ccccc3)n2c1,.,39.8µM*,.,?,12.6µM*,14.1µM*
CCOC(=O)C(C)(C)N(Cc1ccccc1C)S(=O)(=O)c1ccc(Cl)c([N+](=O)[O-])c1,-14.8%,-2.0%,-0.4%,-10.1%,2.6%,2.1%
O=C(/C=C/c1ccc(Cl)cc1)NC1CC2CCC1C2 (stereo not given),-1.0%,-0.8%,-24.9%,-17.6%,.,.
CCN(CC)c1ccc(C(=C2C=CC(=[N+](CC)CC)C=C2)c2ccc(S(=O)(=O)O)cc2S(=O)(=O)[O-])cc1,57.1%,?,.,-13.2%,15.8µM*,2.3%
CSC1CCCCC1(O)CSc1nc2c(cc1C#N)CCCC2 (stereo not given),-15.0%,7.08µM*,50.1µM*,26.7µM*,7.94µM*,8.91µM*
COc1ccc(N/N=C(\C#N)C(=O)NCCc2ccc(OC)c(OC)c2)cc1,-16.2%,-123.9%,-5.5%,-8.7%,.,.
C=CCN1CCN(C(c2ccccc2)c2nnnn2CCC(C)C)CC1 (stereo not given),?,-28.5%,1.1%,2.67µM*,3.5%,-4.0%
Cc1cccc(N2C(=O)C=CC2=O)c1,50.1µM*,-11.4%,.,29.9µM*,?,?
CCC1(O)CCCN(c2ncc(C(C)(C)C(=O)O)c(N3CCOCC3)n2)C1 (stereo not given),.,59.3%,.,.,.,.
Oc1ccc(N2CCN(c3nc(-c4cccs4)nc4ccccc34)CC2)cc1,-2.9%,?,?,0.3%,?,35.5µM*
Cn1c(=O)c2c(nc(SCC(=O)O)n2Cc2cc3c(cc2Cl)OCO3)n(C)c1=O,-5.2%,?,56.2µM*,-5.6%,2µM*,3.98µM*
Cc1nn(-c2ccc(F)cc2)c(C)c1[C@@H]1C=C[C@@H](NS(=O)(=O)c2cccs2)C1,.,9.5%[176 µM],.,.,.,.
SMILES,VDR inhibitor,ALOX12 inh,Sfp PPTase inh,PLK1 PBD block,TbPYK confirm,TbPYK orthogonal
O=C(NCCCO)c1ccc2nc(-c3ccco3)c(-c3ccco3)nc2c1,79.4µM*,?,10µM*,29.9µM*,22.4µM*,35.5µM*
O=C1NC(=S)N/C1=C\c1ccccc1OCc1ccc(C(=O)O)cc1,27.6%,-9.2%,-6.9%,-8.0%,.,.
Cc1cnc(C(=O)OCC(=O)Nc2sc3c(c2C(N)=O)CCCC3)cn1,-14.9%,?,.,-2.9%,.,.
O=C1c2sc3nc4ccccc4n3c2C(=O)N1c1ccccc1Cl,-4.0%,?,39.8µM*,11.9µM*,6.31µM*,15.8µM*
CS(=O)(=O)c1ccc(OC[C@H]2C[C@@H](NC(=O)C3CCOCC3)[C@H](O)[C@@H]2O)cc1,.,77.7%[176 µM],.,.,.,.
CCN(CC)C(=S)Sc1c(-c2ccccc2)c2cc(Cl)ccc2[nH]c1=O,?,0.0%,15.8µM*,?,?,14.1µM*
N#Cc1cc(-c2ccccc2)nn1-c1ccccc1,?,?,17.8µM*,5.97µM*,2.51µM*,3.16µM*
COc1ccc(S(=O)NC2CCCCC2)c(OC)c1C (stereo not given),0.7%,-14.5%,50.1µM*,-19.3%,22.4µM*,20µM*
Cc1ccc(NS(=O)(=O)c2cccs2)nc1,4.8%,-23.2%,9.5%,-14.7%,.,.
Cc1ccc2nccc(C(=O)N3CCCC(Nc4ccc(F)cc4)C3)c2c1 (stereo not given),9.9%,-4.0%,5.3%,2.4%,.,.
Cc1csc(NC(=O)CN(C)S(=O)(=O)c2cccc3cccnc23)n1,-6.9%,0.8%,-2.0%,-15.5%,.,.
CCO/C(=C/c1sc2ccc(OC)cc2[n+]1CCCS(=O)(=O)[O-])CC,-28.7%,-21.9%,?,-20.9%,.,.
O=C1C=CC(=O)N1c1ccc(Nc2ccccc2)cc1,?,-15.1%,.,23.8µM*,?,?
Cn1ncc(N2CCC(NC(=O)C3CCCCC3)CC2)cc1=O,.,15.4%,.,.,.,.
CCCCCC1CC(CC/C(C)=N/NC(N)=O)C(=O)O1 (stereo not given),-4.6%,-2.0%,15.8%,-1.1%,.,.
COC(=O)/C=c1\sc2ncnn2c1=O,-14.4%,?,10µM*,?,28.2µM*,28.2µM*
Cc1nnsc1S(=O)c1ccc(Cl)cc1 (stereo not given),-4.3%,0.0%,12.2%,-11.9%,.,.
Cc1ccc2c(c1)c1c3n2CCCNC3CCC1 (stereo not given),20.9%,-18.6%,-12.6%,-7.0%,.,.
CC(Oc1ccccc1)C(=O)N1CCN(c2ncccn2)CC1 (stereo not given),-12.0%,3.1%,.,-7.9%,.,.
O=C(COc1cccc(C(F)(F)F)c1)N1CCN(c2ccc(O)cc2)CC1,8.2%,?,28.2µM*,-2.5%,8.91µM*,?
CCN1/C(=C2\C(=O)N(C)C(=S)N2C)C=Cc2ccccc21,0.1%,-24.9%,-5.5%,0.2%,?,?
C=CCSc1nnc(NC(=O)c2cc(=O)c3ccc(C)cc3o2)s1,.,22.9%,.,.,.,.
